Reference: PubChem BioAssay
Values joined by “and” are separate entries in the source; they are usually repeats but may differ in a detail not shown here. Equal values may be shown once. Inconclusive results are not listed. Active and inactive are the calls of the source.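 Rule for the calls, unless noted: active = normalized viability below 100% at a tested concentration; inactive = the rest.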

Columns and labels:
[1] = growth inhibition of DIPG glioma cells, dose response, cell-based, SU-DIPG-XVII, MIPE5.0, CellTiter-Glo, qHTS (AID 1347060; cut-off not given, nearly all actives have AC50 up to about 26 µM;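 for AC50: cells exposed to compound for 48 hours before viability readout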); conditions: SU-DIPG-XVII viability, CellTiter-Glo ATP luminescence
[2] = growth inhibition of DIPG glioma cells, dose response, cell-based, JHH-DIPG-1, MIPE4.0, CellTiter-Glo, qHTS (AID 1347062; cut-off not given, nearly all actives have AC50 up to about 27 µM;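 for AC50: cells exposed to compound for two days before readout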); conditions: JHH-DIPG-1 viability, CellTiter-Glo ATP luminescence
[3] = growth inhibition of DIPG glioma cells, dose response, cell-based, SU-DIPG-XIII, MIPE5.0, CellTiter-Glo, qHTS (AID 1347064; cut-off not given, nearly all actives have AC50 up to about 23 µM;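 for AC50: cells exposed to compound for 48 hours before the viability read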); conditions: SU-DIPG-XIII viability, CellTiter-Glo ATP luminescence
[4] = JHH-DIPG-1 glioma cell viability, MIPE5.0 library, CellTiter-Glo luminescence, qHTS (AID 1347067; cut-off not given, nearly all actives have AC50 up to about 26 µM;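 note: cells exposed to compound for 48 hours before readout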); conditions: JHH-DIPG-1 glioma viability, CellTiter-Glo ATP luminescence
[5] = SU-DIPG-XXV glioma cell viability, MIPE5.0 library, qHTS (AID 1347068; cut-off not given, nearly all actives have IC50 up to about 30 µM;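 for IC50: cells exposed to compound for 48 hours before viability readout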)
[6] = sensitizers of A549 cells to miR-34 induction, primary screen, imaging, A549 dox-inducible miR-34, nuclei and caspase counts (AID 1347080;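 active = compounds whose cell count with miR-34 switched on is under 0.7 times the count with it off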); conditions: A549 miR-34 inducible, Hoechst nuclei count, 48 h
[7] = modifiers of HSF1 nuclear foci, imaging, Selleck Cancer Library (AID 1347162; in the data active = plate-normalised HSF1 focus index below about 0.46); conditions: human cells, at 10 µM; SSMD: measured here: HSF1 foci SSMD mean; cell count: measured here: cell number; plate-normalised HSF1 focus index: stronger effect = lower value
[8] = survival rescue of mitochondrial mutant cells in low glucose, primary screen, MELAS cybrids, Rieske KO mouse fibroblasts, CellTiter-Glo (AID 1508586;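 active = mean z-score across replicates of 1.96 or higher in either the MELAS or the Rieske mutant cell line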;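 note: z relative to plate mean and SD of compound and empty wells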)
[9] = ovarian cancer cell viability with rucaparib, profiling panel, oncology-focused library, rucaparib conditional (AID 1508598); conditions: patient-derived ovarian cancer cells, CellTiter-Glo viability, 144 h, stronger effect = lower value
[10] = viability loss in pontine glioma line – cell-based, SU-DIPG-XXV, MIPE5.0, CellTiter-Glo, qHTS, dose response (AID 1347065; cut-off not given, nearly all actives have AC50 up to about 26 µM;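 note: cells exposed to compound for 48 hours before ATP readout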); conditions: CellTiter-Glo ATP luminescence
[11] = SU-DIPG-VI glioma cell viability, MIPE4.0 library, CellTiter-Glo luminescence, qHTS (AID 1347066; cut-off not given, nearly all actives have AC50 up to about 30 µM;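 note: cells exposed to compound for 48 hours before readout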); conditions: CellTiter-Glo ATP luminescence
[12] = stronger effect = lower value, cell number ratio, induced over uninduced
[13] = measured here: relative caspase fold change +Dox/-Dox
[14] = measured here: total cells with miR-34 induction, stronger effect = lower value
[15] = measured here: total cells without miR-34 induction
[16] = MELAS cybrid survival, CellTiter-Glo 48 h, stronger effect = higher value
[17] = Rieske KO mouse fibroblast survival, CellTiter-Glo 72 h
[18] = at 0.000305 µM, OCI-C5x cells, with rucaparib 10 µM, 100% = cells with rucaparib alone
[19] = at 0.000305 µM, OCI-C5x cells, without rucaparib
[20] = at 0.000305 µM, OCI-P5x cells, with rucaparib 20 µM, 100% = cells with rucaparib alone
[21] = at 0.000305 µM, OCI-P5x cells, without rucaparib
[22] = at 0.00122 µM, OCI-C5x cells, with rucaparib 10 µM, 100% = cells with rucaparib alone
[23] = at 0.00122 µM, OCI-C5x cells, without rucaparib
[24] = at 0.00122 µM, OCI-P5x cells, with rucaparib 20 µM, 100% = cells with rucaparib alone
[25] = at 0.00122 µM, OCI-P5x cells, without rucaparib
[26] = at 0.00488 µM, OCI-C5x cells, with rucaparib 10 µM, 100% = cells with rucaparib alone
[27] = at 0.00488 µM, OCI-C5x cells, without rucaparib
[28] = at 0.00488 µM, OCI-P5x cells, with rucaparib 20 µM, 100% = cells with rucaparib alone
[29] = at 0.00488 µM, OCI-P5x cells, without rucaparib
[30] = at 0.0195 µM, OCI-C5x cells, with rucaparib 10 µM, 100% = cells with rucaparib alone
[31] = at 0.0195 µM, OCI-C5x cells, without rucaparib
[32] = at 0.0195 µM, OCI-P5x cells, with rucaparib 20 µM, 100% = cells with rucaparib alone
[33] = at 0.0195 µM, OCI-P5x cells, without rucaparib
[34] = at 0.0781 µM, OCI-C5x cells, with rucaparib 10 µM, 100% = cells with rucaparib alone
[35] = at 0.0781 µM, OCI-C5x cells, without rucaparib
[36] = at 0.0781 µM, OCI-P5x cells, with rucaparib 20 µM, 100% = cells with rucaparib alone
[37] = at 0.0781 µM, OCI-P5x cells, without rucaparib
[38] = at 0.313 µM, OCI-C5x cells, with rucaparib 10 µM, 100% = cells with rucaparib alone
[39] = at 0.313 µM, OCI-C5x cells, without rucaparib
[40] = at 0.313 µM, OCI-P5x cells, with rucaparib 20 µM, 100% = cells with rucaparib alone
[41] = at 0.313 µM, OCI-P5x cells, without rucaparib
[42] = at 1.25 µM, OCI-C5x cells, with rucaparib 10 µM, 100% = cells with rucaparib alone
[43] = at 1.25 µM, OCI-C5x cells, without rucaparib
[44] = at 1.25 µM, OCI-P5x cells, with rucaparib 20 µM, 100% = cells with rucaparib alone
[45] = at 1.25 µM, OCI-P5x cells, without rucaparib
[46] = at 5 µM, OCI-C5x cells, with rucaparib 10 µM, 100% = cells with rucaparib alone
[47] = at 5 µM, OCI-C5x cells, without rucaparib
[48] = at 5 µM, OCI-P5x cells, with rucaparib 20 µM, 100% = cells with rucaparib alone
[49] = at 5 µM, OCI-P5x cells, without rucaparib

COc1ccc(S(=O)(=O)Nc2cccnc2Nc2ccc(O)cc2)cc1
1190: cell count [6, 14]
1.94: SSMD [7]
inactive: fold change [6, 12] 1.24 | plate-normalised HSF1 focus index [7] 1.07 | z-score [8, 16] 0.679 | viability [9, 18] 111% | viability [9, 19] 122% | viability [9, 20] 117% | viability [9, 21] 128% | viability [9, 22] 119% | viability [9, 23] 133% | viability [9, 24] 118% | viability [9, 25] 119% | viability [9, 26] 119% | viability [9, 27] 133% | viability [9, 28] 112% | viability [9, 29] 121% | viability [9, 30] 113% | viability [9, 31] 128% | viability [9, 32] 108% | viability [9, 33] 122% | viability [9, 34] 110% | viability [9, 35] 134% | viability [9, 36] 111% | viability [9, 37] 111%
0.79: fold change [6, 13]
7150: cell count [7]
962: cell count [6, 15]
-0.295: z-score [8, 17]
active: AC50 [1] 0.263 µM | AC50 [2] 0.166 µM | AC50 [3] 0.468 µM | AC50 [4] 0.468 µM | IC50 [5] 10.5 µM | viability [9, 38] 58.8% | viability [9, 39] 76.1% | viability [9, 40] 94.4% | viability [9, 41] 28.4% | viability [9, 42] 50% | viability [9, 43] 49.6% | viability [9, 44] 72.9% | viability [9, 45] 23% | viability [9, 46] 43.3% | viability [9, 47] 62% | viability [9, 48] 70.9% | viability [9, 49] 17.9%

COc1ccc2c(c1)c(C1=C(c3c[nH]c4ccccc34)C(=O)NC1=O)cn2CCCN(C)C
4580 and 4760: cell count [6, 15]
-0.0818: z-score [8, 17]
4170 and 4590: cell count [6, 14]
0.481 and 1.22: fold change [6, 13]
active: AC50 [1] 20.9 µM | AC50 [2] 16.6 µM | AC50 [10] 20.9 µM | AC50 [4] 20.9 µM | IC50 [5] 29.5 µM
inactive: fold change [6, 12] 0.91 and 0.965 | z-score [8, 16] -0.592

CN1CC(=O)NC1=NC(=O)Nc1cccc(Cl)c1
inactive: outcome [1] | outcome [2] | outcome [3] | outcome [10] | outcome [4] | outcome [5]
active: AC50 [11] 23.5 µM

CCN(CCO)CCCOc1ccc2c(Nc3cc(CC(=O)Nc4cccc(F)c4)[nH]n3)ncnc2c1
0.861: fold change [6, 13]
2230: cell count [6, 15]
1.14: SSMD [7]
0.586: z-score [8, 17]
2110: cell count [6, 14]
active: AC50 [1] 0.235 µM | AC50 [10] 0.148 µM | viability [9, 31] 91.6% | viability [9, 34] 81% | viability [9, 35] 77.3% | viability [9, 37] 80.5% | viability [9, 38] 65.1% | viability [9, 39] 80.3% | viability [9, 40] 82.3% | viability [9, 41] 65.3% | viability [9, 42] 83.4% | viability [9, 43] 83% | viability [9, 44] 86.7% | viability [9, 45] 62% | viability [9, 47] 95.3% | viability [9, 48] 83.1% | viability [9, 49] 58.7%
7480: cell count [7]
inactive: outcome [2] | outcome [11] | fold change [6, 12] 0.945 | plate-normalised HSF1 focus index [7] 1.04 | z-score [8, 16] -0.237 | viability [9, 18] 106% | viability [9, 19] 113% | viability [9, 20] 110% | viability [9, 21] 110% | viability [9, 22] 103% | viability [9, 23] 118% | viability [9, 24] 115% | viability [9, 25] 108% | viability [9, 26] 114% | viability [9, 27] 112% | viability [9, 28] 115% | viability [9, 29] 111% | viability [9, 30] 109% | viability [9, 32] 104% | viability [9, 33] 106% | viability [9, 36] 104% | viability [9, 46] 107%

Cn1cc(/C=C/C(=O)c2cccc(F)c2)cc1/C=C/C(=O)NO
active: AC50 [1] 3.72 µM | AC50 [3] 2.35 µM | AC50 [10] 5.25 µM | AC50 [4] 13.2 µM
inactive: outcome [2] | outcome [11]

Cc1cc(-c2ncc(CC(=O)Nc3ccc(-c4cnccn4)cn3)cc2C)ccn1
6130: cell count [6, 14]
6730: cell count [6, 15]
0.406: fold change [6, 13]
inactive: outcome [1] | outcome [2] | outcome [3] | outcome [11] | outcome [5] | fold change [6, 12] 0.911 | z-score [8, 16] -0.348
0.85: z-score [8, 17]
